# In article PMC11006913:
# Numbering of substitutions follows the chain as printed.
# Experiments:
# Assay in all cases: PBM; 200 nM protein, PBS
# Details in all cases: dsDNA, one strand shown
# [1] = molecular target: NKX2-5 (Homo sapiens, UniProt P52952 125-210, R139K)
# [2] = molecular target: T1, NKX2-4 (Homo sapiens, UniProt Q9H2Z4 175-261, P217L)
# T1 sequence: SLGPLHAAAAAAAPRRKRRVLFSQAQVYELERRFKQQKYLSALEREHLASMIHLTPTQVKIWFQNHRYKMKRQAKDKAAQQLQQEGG
# [3] = molecular target: T2, NKX2-4 (Homo sapiens, UniProt Q9H2Z4 175-261, T231S)
# T2 sequence: T1 sequence with L43P, T57S
# [4] = molecular target: T3, NKX2-4 (Homo sapiens, UniProt Q9H2Z4 175-261)
# T3 sequence: T1 sequence with L43P
# [5] = molecular target: T4, NKX2-6 (Homo sapiens, UniProt A6NCS4 118-204, R150C)
# T4 sequence: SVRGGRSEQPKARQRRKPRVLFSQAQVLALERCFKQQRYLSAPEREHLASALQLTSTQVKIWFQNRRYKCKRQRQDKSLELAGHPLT
# [6] = molecular target: T5, NKX2-6 (Homo sapiens, UniProt A6NCS4 118-204)
# T5 sequence: T4 sequence with C33R
# [7] = molecular target: T6, NKX2-4 (Homo sapiens, UniProt Q9H2Z4 175-261, R246Q)
# T6 sequence: T1 sequence with L43P, R72Q
# [8] = molecular target: T7, NKX2-6 (Homo sapiens, UniProt A6NCS4 118-204, F151L)
# T7 sequence: T4 sequence with C33R, F34L
# [9] = molecular target: NKX3-2 (Homo sapiens, UniProt P78367 192-278, P234S)
# [10] = molecular target: NKX2-5 (Homo sapiens, UniProt P52952 125-210)
# [11] = molecular target: NKX3-2 (Homo sapiens, UniProt P78367 192-278)
# NKX3-2 (Homo sapiens, UniProt P78367 192-278), sequence (P78367 192-278): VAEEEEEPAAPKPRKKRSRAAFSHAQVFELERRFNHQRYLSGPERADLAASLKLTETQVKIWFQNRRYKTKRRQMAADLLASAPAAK
# NKX2-5 (Homo sapiens, UniProt P52952 125-210), sequence (P52952 125-210): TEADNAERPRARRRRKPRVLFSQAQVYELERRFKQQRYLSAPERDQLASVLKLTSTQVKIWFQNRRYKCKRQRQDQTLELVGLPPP
# NKX2-5 (Homo sapiens, UniProt P52952 125-210, R139K), sequence (P52952 125-210 R139K): as the sequence (P52952 125-210) above, with R15K counted along it
# NKX3-2 (Homo sapiens, UniProt P78367 192-278, P234S), sequence (P78367 192-278 P234S): as the sequence (P78367 192-278) above, with P43S counted along it
Sequence,binding signal [1],binding signal [2],binding signal [3],binding signal [4],binding signal [5],binding signal [6],binding signal [7],binding signal [8],binding signal [9],binding signal [10],binding signal [11]
CACTTAAA,"13.1 upbm affinity estimate (log intensity, higher = more binding, comparable within an allelic series)","12.7 upbm affinity estimate (log intensity, higher = more binding, comparable within an allelic series)","13.1 upbm affinity estimate (log intensity, higher = more binding, comparable within an allelic series)","12.6 upbm affinity estimate (log intensity, higher = more binding, comparable within an allelic series)","12 upbm affinity estimate (log intensity, higher = more binding, comparable within an allelic series)","13.8 upbm affinity estimate (log intensity, higher = more binding, comparable within an allelic series)","13.2 upbm affinity estimate (log intensity, higher = more binding, comparable within an allelic series)","11.4 upbm affinity estimate (log intensity, higher = more binding, comparable within an allelic series)","12.7 upbm affinity estimate (log intensity, higher = more binding, comparable within an allelic series)","13 upbm affinity estimate (log intensity, higher = more binding, comparable within an allelic series)","12.8 upbm affinity estimate (log intensity, higher = more binding, comparable within an allelic series)"
GGCACTTA,"13.1 upbm affinity estimate (log intensity, higher = more binding, comparable within an allelic series)","12.7 upbm affinity estimate (log intensity, higher = more binding, comparable within an allelic series)","13.1 upbm affinity estimate (log intensity, higher = more binding, comparable within an allelic series)","12.6 upbm affinity estimate (log intensity, higher = more binding, comparable within an allelic series)","12.1 upbm affinity estimate (log intensity, higher = more binding, comparable within an allelic series)","13.8 upbm affinity estimate (log intensity, higher = more binding, comparable within an allelic series)","13.2 upbm affinity estimate (log intensity, higher = more binding, comparable within an allelic series)","11.4 upbm affinity estimate (log intensity, higher = more binding, comparable within an allelic series)","13.3 upbm affinity estimate (log intensity, higher = more binding, comparable within an allelic series)","13 upbm affinity estimate (log intensity, higher = more binding, comparable within an allelic series)","13.4 upbm affinity estimate (log intensity, higher = more binding, comparable within an allelic series)"
AGTACTTA,"12.9 upbm affinity estimate (log intensity, higher = more binding, comparable within an allelic series)","12.6 upbm affinity estimate (log intensity, higher = more binding, comparable within an allelic series)","13.1 upbm affinity estimate (log intensity, higher = more binding, comparable within an allelic series)","12.5 upbm affinity estimate (log intensity, higher = more binding, comparable within an allelic series)","12 upbm affinity estimate (log intensity, higher = more binding, comparable within an allelic series)","13.8 upbm affinity estimate (log intensity, higher = more binding, comparable within an allelic series)","13.1 upbm affinity estimate (log intensity, higher = more binding, comparable within an allelic series)","11.2 upbm affinity estimate (log intensity, higher = more binding, comparable within an allelic series)","12.6 upbm affinity estimate (log intensity, higher = more binding, comparable within an allelic series)","12.8 upbm affinity estimate (log intensity, higher = more binding, comparable within an allelic series)","12.7 upbm affinity estimate (log intensity, higher = more binding, comparable within an allelic series)"
CCACTTAC,"13 upbm affinity estimate (log intensity, higher = more binding, comparable within an allelic series)","12.6 upbm affinity estimate (log intensity, higher = more binding, comparable within an allelic series)","12.9 upbm affinity estimate (log intensity, higher = more binding, comparable within an allelic series)","12.4 upbm affinity estimate (log intensity, higher = more binding, comparable within an allelic series)","12.2 upbm affinity estimate (log intensity, higher = more binding, comparable within an allelic series)","13.7 upbm affinity estimate (log intensity, higher = more binding, comparable within an allelic series)","13 upbm affinity estimate (log intensity, higher = more binding, comparable within an allelic series)","11 upbm affinity estimate (log intensity, higher = more binding, comparable within an allelic series)","13.2 upbm affinity estimate (log intensity, higher = more binding, comparable within an allelic series)","12.8 upbm affinity estimate (log intensity, higher = more binding, comparable within an allelic series)","13.3 upbm affinity estimate (log intensity, higher = more binding, comparable within an allelic series)"
CACTTGAC,"12.9 upbm affinity estimate (log intensity, higher = more binding, comparable within an allelic series)","12.7 upbm affinity estimate (log intensity, higher = more binding, comparable within an allelic series)","13.1 upbm affinity estimate (log intensity, higher = more binding, comparable within an allelic series)","12.6 upbm affinity estimate (log intensity, higher = more binding, comparable within an allelic series)","11.9 upbm affinity estimate (log intensity, higher = more binding, comparable within an allelic series)","13.7 upbm affinity estimate (log intensity, higher = more binding, comparable within an allelic series)","13.3 upbm affinity estimate (log intensity, higher = more binding, comparable within an allelic series)","11.2 upbm affinity estimate (log intensity, higher = more binding, comparable within an allelic series)","12.1 upbm affinity estimate (log intensity, higher = more binding, comparable within an allelic series)","12.9 upbm affinity estimate (log intensity, higher = more binding, comparable within an allelic series)","12.2 upbm affinity estimate (log intensity, higher = more binding, comparable within an allelic series)"
ATTAAGTG,"12.7 upbm affinity estimate (log intensity, higher = more binding, comparable within an allelic series)","12.5 upbm affinity estimate (log intensity, higher = more binding, comparable within an allelic series)","12.9 upbm affinity estimate (log intensity, higher = more binding, comparable within an allelic series)","12.4 upbm affinity estimate (log intensity, higher = more binding, comparable within an allelic series)","11.8 upbm affinity estimate (log intensity, higher = more binding, comparable within an allelic series)","13.7 upbm affinity estimate (log intensity, higher = more binding, comparable within an allelic series)","13 upbm affinity estimate (log intensity, higher = more binding, comparable within an allelic series)","11 upbm affinity estimate (log intensity, higher = more binding, comparable within an allelic series)","12.7 upbm affinity estimate (log intensity, higher = more binding, comparable within an allelic series)","12.6 upbm affinity estimate (log intensity, higher = more binding, comparable within an allelic series)","12.8 upbm affinity estimate (log intensity, higher = more binding, comparable within an allelic series)"
